# In PubChem BioAssay AID651820 (National Center for Advancing Translational Sciences (NCATS), 2012):
# Out of some 340,000 compounds screened, about 12,000 (3.5%) were called active. Entries that show only a call come without a potency. Inconclusive results (about 18%) are left out. The sample holds actives, similar compounds and a random draw of the others, so the mix is not that of the screen. Unmarked numbers belong to inactive results. Calls follow the shape of the dose curve; as a rule, active = well fitted inhibition curve with a large enough effect; inconclusive = small, poorly fitted or top-dose-only effect, or another doubt; inactive = no such curve, though single readings can be large or run the other way.
# Assay: qHTS Assay for Inhibitors of Hepatitis C Virus (HCV)
# Settings: Huh7.5.1 HCVcc-Cre infection, luciferase reporter, 44 h; series mostly up to 41.8 µM
# How it was run: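 HCVcc-Cre virus at an moi near 0.5 was added right after compound to cells cultured 4 h from seeding (1,000 cells/well). Luciferase activity was determined 44 h later, 15 min after substrate addition at RT.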
# Potency is read from the fitted curve at half-maximal effect.
Compound,Potency,"activity change, negative = inhibition"
CC(=O)Nc1ccc(C(=O)Nc2cc(S(=O)(=O)N3CCOCC3)ccc2N2CCOCC2)cc1,inactive,
Oc1c(CN2CCN(c3ccc(F)cc3)CC2)cc(Cl)c2cccnc12,3.55 µM (active),
CN(C(=O)c1cccc(NC(=O)Cc2ccc(NC(=O)C3CCCN(C(=O)C4CC4)C3)cc2)c1)C1CC1 (stereo not given),inactive,
CC(Sc1ccccc1F)C(=O)Nc1cccc(S(=O)(=O)N2CCOCC2)c1 (stereo not given),inactive,
CN(CC(=O)Nc1ccc(OC(F)(F)F)cc1)C(=O)C1CCC1,inactive,
CCOC(=O)N1CCN(C(=O)c2ccc3c(c2)N(Cc2ccc(C)cc2)CCS3)CC1,12.6 µM (active),
CN1CCN(c2ccc([N+](=O)[O-])c(Sc3nc4ccccc4[nH]3)c2)CC1,inactive,
CCOC(=O)CSc1nnc(CNc2ccc(F)cc2)o1,inactive,
COc1ccc(OC)c(C2C3=C(N=c4s/c(=C\c5cccc(O)c5)c(=O)n42)c2ccccc2CC3)c1 (stereo not given),10 µM (active),
CCCCn1c(N)c(N(CC(C)C)C(=O)c2ccc(-n3c(C)ccc3C)cc2)c(=O)[nH]c1=O,inactive,
Cc1c(C)n2c(SCC(=O)N3CCCC3)nnc2[nH]c1=O,inactive,
CN(C)CCCNC(=O)c1ccc2[nH]c3ccccc3c2c1,inactive,
O=C(NCC1CCCO1)c1ccc2ccccc2n1 (stereo not given),inactive,
O=C(CCC(=O)N1CCN(S(=O)(=O)c2ccc(Cl)cc2)CC1)NCc1cccc(C(F)(F)F)c1,11.2 µM (active),
CCC1(C)NC(=O)N(CC(=O)N2CCN(c3cccc(Cl)c3)CC2)C1=O (stereo not given),inactive,
Nc1nonc1-n1nnc(C(=O)N/N=C/c2ccccc2O)c1CN1CCCC1,inactive,
Cc1nc(-c2ccc(F)cc2)c(CC(=O)N(C)CC(=O)Nc2c(C)cccc2C)s1,inactive,
COc1ccccc1CNC(=O)COC(=O)c1sc(C)nc1C,inactive,
O=[N+]([O-])c1cc2ccccc2nc1-c1ccccc1,inactive,
CCCCNC(=O)CSc1nnc(-c2ccco2)n1C,inactive,
OCC1(CCc2ccccc2)CCN(Cc2ccc3nsnc3c2)CC1,inactive,
Cc1ccc(CN(C)CC(=O)Nc2cccc([N+](=O)[O-])c2)o1,inactive,

Compound,Potency,"activity change, negative = inhibition"
COc1ccccc1NC(=O)COC(=O)CNC(=O)C1CCCCC1,inactive,
CNCC[C@H](Oc1ccc(C(F)(F)F)cc1)c1ccccc1,3.98 µM (active),
CCN1CCN(CCCCOc2ccccc2F)CC1,inactive,
Cn1c(=O)cc(SCC(=O)N2CCCC2)c2cc(Cl)ccc21,10 µM (active),
N/C(=N\OC(=O)CCc1ccccc1)c1cccnc1,inactive,
COc1ccc(S(=O)(=O)N2CCc3ccccc32)cc1C(=O)Nc1cc(S(C)(=O)=O)ccc1Cl,inactive,
COc1ccccc1NS(=O)(=O)c1ccc(C)c(C(=O)NNC(=O)c2csc(N3CCOCC3)n2)c1,inactive,
O=C(NCCN1CCOCC1)c1cc(-c2cccs2)nc2ccccc12,inactive,
O=C(COC(=O)c1ccc(F)cc1)NCC1COc2ccccc2O1 (stereo not given),inactive,
COc1ccc(-c2nnc(SC(C)C(=O)NC3CC3)o2)cc1 (stereo not given),inactive,
COc1ccc(OCC(=O)Nc2ccc(NC(=O)c3ccco3)c(C)c2)cc1,inactive,
Cc1ccc2nc(-c3cccnc3)c(NC3CCCC3)n2c1,inactive,
COc1cccc(NC(=O)CN(C)CC(=O)c2c(N)n(Cc3ccccc3)c(=O)n(C)c2=O)c1,inactive,
O=C(NNC(=O)c1ccc(-c2ccccc2)cc1)Nc1ccccc1,inactive,
COc1cc2ccccc2cc1C(=O)N1CCOCC1,inactive,
CN(CC(=O)Nc1ccc(C(N)=O)cc1)S(=O)(=O)c1ccc2c(c1)OCCO2,inactive,
CCn1nc(C(=O)NNC(=O)C2CSC3(C)CCC(=O)N23)c2ccccc2c1=O (stereo not given),inactive,
O=S1(=O)CSCS(=O)(=O)C1,inactive,
Cc1ccc(-c2nc3c(cnn3-c3ccccc3)c(=O)o2)cc1,inactive,
CCOC(=O)C1=C(C)Nc2sc(C(=O)c3ccc(Br)cc3)c(N)c2C1c1ccc(C(=O)OC)cc1 (stereo not given),8.91 µM (active),
CCN(CC)S(=O)(=O)c1cc(C(=O)Nc2cc(S(=O)(=O)N3CCOCC3)ccc2N2CCCC2)ccc1F,inactive,
O=C(Cc1ccc(NC(=O)C2CCCN(C(=O)C3CCCCC3)C2)cc1)Nc1cccc(C(=O)N2CCCCC2)c1 (stereo not given),,-22.8% [at 8.37 µM]

Compound,Potency,"activity change, negative = inhibition"
Cc1ccc(CNC(=O)COC(=O)C2CCC2)cc1,inactive,
Cc1cccc2nc(CSc3nc4[nH]ncc4c(=O)n3-c3cccc(Cl)c3)cc(=O)n12,,-0.622% [at 0.335 µM]
Cc1cccc(NC(=O)c2ccc3c(=O)n(CC4CCCO4)c(=S)[nH]c3c2)c1 (stereo not given),11.2 µM (active),
COc1c(C)cccc1C(=O)Nc1cc(Cl)ccc1N1CCOCC1,inactive,
O=C(NN1CCOCC1)c1cccc(F)c1,inactive,
CCOC(=O)C(=O)Nc1nc(-c2ccccc2)c(CC)s1,inactive,
COc1ccc(/C=N/Nc2ncnc3sc4c(c23)CCCC4)cc1O,11.2 µM (active),
CC1(c2ccccc2)NC(=O)N(CC(=O)Nc2cc(Cl)ccc2N2CCOCC2)C1=O (stereo not given),inactive,
CC(C#N)OC(=O)c1cccnc1SCC(=O)Nc1ccc2c(c1)OCO2 (stereo not given),inactive,
CC(=O)N1c2ccc(S(=O)(=O)N3CCC(C(=O)NC4CCCCC4C)CC3)cc2CC1C (stereo not given),inactive,
CCS(=O)(=O)c1cc([N+](=O)[O-])c(Sc2ccccc2N)s1,7.08 µM (active),
Cc1noc(C)c1NC(=O)Nc1ccc2c(c1)C(=O)N([C@H](C)CO)C[C@H](C)[C@@H](CN(C)C(=O)Nc1ccccc1)O2,inactive,
CN(CC#CCC(c1ccccc1)c1ccccc1)C(C)(C)C,10 µM (active),
COc1ccccc1C(=O)NCCC(=O)NC1=NCCS1,inactive,
O=C(COC(=O)c1ccc(F)cc1)Nc1nc2ccc([N+](=O)[O-])cc2s1,inactive,
N#CCC(=O)Nc1ccc(C(=O)OCC(=O)Nc2sc3c(c2C#N)CCCC3)cc1,inactive,
COc1ccc(OC)c(CNC(=O)Cn2nc(C)c3c(C)n(-c4ccc(C)cc4)nc3c2=O)c1,3.98 µM (active),
COc1ccc(C(=O)OCc2cc(=O)n3ccsc3n2)cc1F,inactive,
Cc1ccc(NC(=O)c2cccc(S(=O)(=O)N3CCCc4ccccc43)c2)nc1,10 µM (active),
COc1ccc2c(c1)O/C(=C\c1ccccc1O)C2=O,inactive,
Cc1ccc(-n2ncc3c2ncn2nc(-c4ccco4)nc32)c(C)c1,inactive,
